Assay outcomes: PubChem BioAssay, National Center for Advancing Translational Sciences (NCATS)
LDHA block: inhibitors of human lactate dehydrogenase A | P00338 | purified LDHA, NADH/diaphorase-resazurin fluorescence; stronger effect = lower value | activity change, % (values are at about 110 or 230 µM) | actives 0.15% (n = 480,000) | AID 1347041; in the data active = activity change below about -30%; inconclusive = mostly about -25% to -30%;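 note: plate controls were DMSO wells for no effect and wells without enzyme for full effect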
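LDH5 2 nM; NADH 0.06 mM, pyruvate 0.2 mM; 200 mM Tris pH 7.4, EDTA, Tween-20; 5 min RT. Detection: diaphorase 0.133 mg/mL + resazurin 37 µM, fluorescence ex540/em590 at 0 and 20 min; normalized to enzyme-free and DMSO wells.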
Mito fusion act: mitochondrial division inhibition or fusion activation; S. cerevisiae fusion-defective mutant growth rescue, CellTiterGlo 48 h; Potency, µM (top dose mostly 46.1 µM), without a hit: at the highest dose growth rescue (activation), actives largely listed as activators; actives 0.23% (n = 320,000); AID 485298; note: potency is the fitted concentration of half-maximal effect; % of control where 0% means no effect; nearly all actives have a fitted effect of over 45% in size
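Luminescent cell viability in 1536-well qHTS format served as the measure of rescued growth in ts fusion-mutant S. cerevisiae cultured on non-fermentable YPEG for 48 hours at 37C.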
ClpP mod: qHTS Assay for Activators of ClpP | ATP-dependent Clp protease proteolytic subunit (Bacillus subtilis (strain 168)), P80244 | purified B. subtilis ClpP, FRET peptide cleavage, 20 min | Potency, µM (series often up to 57.5 µM), for the others: at the highest dose activity change, negative = active | actives 1.9% (n = 340,000) | AID 651965, 2013; active = well fitted falling curve with a large enough effect; inconclusive = small, poorly fitted or top-dose-only effect; inactive = no such curve, though single readings can be large or run the other way; note: potency is the fitted concentration of half-maximal effect; the source files actives as falling curves though it sought activators and does not explain the sign; nearly all actives have a fitted effect of over 65% in size
Target sequence (P80244 whole entry, looked up): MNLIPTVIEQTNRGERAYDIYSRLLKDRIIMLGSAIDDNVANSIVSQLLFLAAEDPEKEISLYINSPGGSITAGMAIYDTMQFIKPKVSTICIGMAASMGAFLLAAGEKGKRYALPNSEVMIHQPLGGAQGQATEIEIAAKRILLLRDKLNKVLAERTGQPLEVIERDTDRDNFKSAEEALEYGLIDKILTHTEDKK
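Purified B. subtilis ClpP, 10 microg/mL final in Tris/HCl pH8 with KCl, BSA, glycerol and Tween-20, cleaved an Abz/nitrotyrosine-quenched decapeptide. Fluorescence (ex 320, em 430) was read at 0 and 20 min at room temperature. Delta was normalized to 5.8 microM ADEP and DMSO/no-enzyme controls.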
ASM inhibitor: human S-ASM enzyme inhibition; P17405; placental ASM, HMU-PC fluorogenic substrate, 60 min; Potency, µM (highest dose often 57.5 µM), for inactives: top-dose activity change, negative = inhibition, most hits filed as inhibitors; actives 0.006% (n = 340,000); AID 504937; note: potency is the fitted concentration of half-maximal effect
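Fluorogenic HMU-PC substrate (9 uM final) is turned over by placental ASM in 60 min at 37 C after a 10 min compound preincubation. Reaction ended by alkaline stop (pH 10), with fluorescence read at 386/447 nm.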
RGS4 inhibitor: blocks human RGS4-accelerated GTP hydrolysis | Transcreener GDP fluorescence polarization, RGS4-accelerated GTP hydrolysis | P49798 | Potency, µM (doses to about 114 µM), for the others: at the top dose activity change, negative = inhibition, hits mostly inhibitors | AID 504845 | actives 0.039% (n = 390,000); note: potency is the fitted concentration of half-maximal effect; % is set by controls: 0 for no effect and ±100 for the full control effect; nearly all actives have a fitted effect of over 75% in size
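MLSMR compounds (23 nl, pin-transferred) preincubated 10 min at room temperature with a 500nM (2x) first reagent, then RGS4 at 900nM (2x) plus Transcreener GDP mix added; fluorescence polarization (620/688 nm) read before and after 90 min at 30 °C.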
IDH1 R132H inh: inhibitors of human mutant IDH1 R132H; O75874; IDH1-R132H enzyme, NADPH consumption, diaphorase/resazurin fluorescence; Potency, µM (doses to about 76.6 µM), for the others: at the top dose activity change, negative = inhibition, most hits filed as inhibitors; actives 0.093% (n = 390,000); note: potency is the fitted concentration of half-maximal effect; % is set by controls: 0 for no effect and ±100 for the full control effect; nearly all actives have a fitted effect of over 65% in size
Target sequence (O75874 whole entry R132H, stated change not applied): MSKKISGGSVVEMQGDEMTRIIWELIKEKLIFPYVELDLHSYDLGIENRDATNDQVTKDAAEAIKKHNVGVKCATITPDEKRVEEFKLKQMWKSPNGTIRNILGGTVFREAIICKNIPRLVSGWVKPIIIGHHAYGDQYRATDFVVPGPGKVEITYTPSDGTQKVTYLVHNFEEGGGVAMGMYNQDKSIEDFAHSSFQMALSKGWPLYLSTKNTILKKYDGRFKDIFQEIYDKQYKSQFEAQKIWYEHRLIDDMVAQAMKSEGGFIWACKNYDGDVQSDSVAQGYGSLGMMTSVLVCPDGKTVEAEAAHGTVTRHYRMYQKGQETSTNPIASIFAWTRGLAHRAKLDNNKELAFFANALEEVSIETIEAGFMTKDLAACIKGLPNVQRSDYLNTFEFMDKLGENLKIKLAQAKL
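IDH1-R132H (0.5 ug/mL dispensed) in pH 7.5 Tris buffer was preincubated 30 min with compound, then given a substrate mix of 0.016 mM NADPH and 2 mM alpha-KG for 80 min at room temperature; remaining NADPH was read by diaphorase/resazurin fluorescence.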
ClpP validation: Bacillus subtilis ClpP inhibition, validated hit. purified B. subtilis ClpP, FRET-FV substrate cleavage, 20 min. AID 743245. Potency, µM (doses to about 57.5 µM), for inactives: at the highest dose activity change, negative = inhibition, actives largely listed as inhibitors. actives 40% (n = 470). shares compounds with ClpP mod; note: potency is the fitted concentration of half-maximal effect; % is set by controls: 0 for no effect and ±100 for the full control effect; nearly all actives have a fitted effect of over 70% in size
The depositor's hits bear a star; [ ] = another dose, or the depositor's remark. The sample as a whole holds a higher share of hits than the screen did. Unless noted, calls come from the whole dose curve; as a rule, active = well fitted curve in the direction sought with a large enough effect; inconclusive = small, poorly fitted or top-dose-only effect, or another doubt; inactive = no such curve, though single readings can be large; an effect the other way counts as inactive or inconclusive.

What do the screens show for `Cc1cc(C)n(-c2ccc(C(=O)OCn3nnc4ccccc4c3=O)cc2)n1`?
LDHA block: 0; Mito fusion act: -1%; ClpP mod: 3%; ASM inhibitor: -5%; RGS4 inhibitor: -26%; IDH1 R132H inh: 3%

What do the screens show for `O=C(Nc1nc2nc(-c3ccccc3)cc(-c3ccccc3)n2n1)c1ccco1`?
LDHA block: -9; Mito fusion act: inconclusive; ClpP mod: 7.9µM*; ASM inhibitor: 47%; RGS4 inhibitor: 25%; IDH1 R132H inh: -1%; ClpP validation: 12µM*

How did CCCOc1ccc(C(=O)Nc2ccc3oc(-c4cccnc4)nc3c2)cc1 do in these assays?
LDHA block: 1

What do the screens show for `CCCCC(=O)Nc1cc2nn(-c3ccc(OC)cc3)nc2cc1C`?
LDHA block: -18; Mito fusion act: 0%; ClpP mod: 1µM*; ASM inhibitor: 19%; RGS4 inhibitor: 13%; IDH1 R132H inh: 1%; ClpP validation: 24µM*

How did Cc1cc(I)c2[nH]c(-c3ccccc3)c(-c3ccccc3)c2c1 do in these assays?
LDHA block: 8

What do the screens show for `COc1ccc(-c2cc3nc4n(c(=O)c3s2)CCC4)cc1`?
LDHA block: 1; Mito fusion act: 15%; ClpP mod: 106%; ASM inhibitor: -3%; RGS4 inhibitor: 7%; IDH1 R132H inh: 9%; ClpP validation: 1.9µM*

How did COc1cc2c(cc1OC)C(COc1ccc3c(C)cc(=O)oc3c1)N(C(=O)c1ccccc1F)CC2 (stereo not drawn) do in these assays?
LDHA block: -1; ClpP mod: 91%; RGS4 inhibitor: 12%; IDH1 R132H inh: 15%; ClpP validation: inconclusive

What do the screens show for `O=C(NCC1CCCO1)c1cnn2c(C(F)F)cc(C3CC3)nc12` (stereo not drawn)?
LDHA block: 0; Mito fusion act: 2%; ClpP mod: -9%; ASM inhibitor: 7%; RGS4 inhibitor: -4%; IDH1 R132H inh: 0%

What do the screens show for `COC(=O)CN1CCN(C(=O)c2ccc(F)cc2)c2ccccc2C1`?
LDHA block: -5; Mito fusion act: 1%; ClpP mod: 176%; ASM inhibitor: 5%; RGS4 inhibitor: 14%[11.4 µM]; IDH1 R132H inh: 4%; ClpP validation: 1%

Results for CSc1cccc(NC(=O)c2ccc3c(c2)c(C)c(C)n3Cc2ccc(F)cc2)c1 ?
LDHA block: -11; ClpP mod: 7.1µM*; RGS4 inhibitor: -15%; IDH1 R132H inh: -14%; ClpP validation: 27µM*

Results for Cc1ccc(NC(=O)COC(=O)COc2ccc3ccc(=O)oc3c2)cc1[N+](=O)[O-] ?
LDHA block: 0; Mito fusion act: -2%; ClpP mod: 104%; ASM inhibitor: -2%; RGS4 inhibitor: -9%; IDH1 R132H inh: 2%; ClpP validation: 19µM*

What do the screens show for `COc1ccc(-n2c(=O)c3c(c4cc(OC)ccc4n3C)n(Cc3cccc(OC)c3)c2=O)cc1`?
LDHA block: -3; ClpP mod: 2.5µM*; RGS4 inhibitor: -32%; IDH1 R132H inh: -5%; ClpP validation: 22µM*

How did CCOc1ccc(N(C(=O)CNC(=O)c2ccco2)C(C(=O)NC2CCCC2)c2ccco2)cc1 (stereo not drawn) do in these assays?
LDHA block: -3; Mito fusion act: -4%; ClpP mod: 3.2µM*; ASM inhibitor: 3%; RGS4 inhibitor: -2%; IDH1 R132H inh: 5%; ClpP validation: 0%

What do the screens show for `O=C1CC(c2ccccc2)Cc2nc3nc(C(F)(F)F)nn3cc21` (stereo not drawn)?
LDHA block: 12; Mito fusion act: 0%; ClpP mod: 79%; ASM inhibitor: 2%; RGS4 inhibitor: -12%; IDH1 R132H inh: 1%; ClpP validation: 24%

What do the screens show for `CC(=O)Nc1cccc(C(=O)OCC(=O)NCc2cccs2)c1`?
LDHA block: -1

What do the screens show for `Fc1ccc2nc(Nc3nc4cc5c(cc4s3)OCCO5)sc2c1`?
LDHA block: -6; Mito fusion act: 13µM*; ClpP mod: 6.3µM*; ASM inhibitor: 144%; RGS4 inhibitor: 0%; IDH1 R132H inh: -6%; ClpP validation: 3.9µM*

Results for COc1ccc(-c2ccc(-c3nnc(Cc4ccc(OC)c(OC)c4)o3)cc2)cc1 ?
LDHA block: -7; Mito fusion act: -7%; ClpP mod: 2µM*; ASM inhibitor: -1%; RGS4 inhibitor: -38%; IDH1 R132H inh: 0%; ClpP validation: inconclusive

What do the screens show for `COc1cccc(-c2coc3c(C)c4oc(=O)c(CC(=O)O)c(C)c4cc23)c1`?
LDHA block: -8; Mito fusion act: 10%; ClpP mod: -2%; ASM inhibitor: 43%; RGS4 inhibitor: -7%; IDH1 R132H inh: -4%

How did Cc1nc2ccc(S(=O)(=O)Nc3ccc(-c4nc5cccnc5s4)cc3)cc2s1 do in these assays?
LDHA block: -18; Mito fusion act: inconclusive; ClpP mod: 4%; ASM inhibitor: inactive; RGS4 inhibitor: 3%; IDH1 R132H inh: -8%

How did CC(=O)N1N=C(c2ccncc2)OC12CCCC2 do in these assays?
LDHA block: -2; Mito fusion act: -1%; ClpP mod: 10µM*; ASM inhibitor: 2%; RGS4 inhibitor: -8%; IDH1 R132H inh: 1%; ClpP validation: 24µM*

How did Cc1cccc(-c2cc(=O)c3cc(NC(=O)c4ccccc4F)ccc3o2)c1 do in these assays?
LDHA block: -2

How did Cc1ccc(-c2cc3nc(-c4ccccc4)cc(N4CCOCC4)n3n2)cc1 do in these assays?
LDHA block: -6; Mito fusion act: 2%; ClpP mod: 8.9µM*; ASM inhibitor: 358%; RGS4 inhibitor: -3%[11.4 µM]; IDH1 R132H inh: -5%; ClpP validation: 34µM*

What do the screens show for `Cc1ccc(NC(=O)c2ccc(-c3ccccc3)s2)cc1`?
LDHA block: -12; ClpP mod: 47%; RGS4 inhibitor: -50%; IDH1 R132H inh: 2%; ClpP validation: -9%

Results for CCn1c(-c2cccs2)nc2ccccc21 ?
LDHA block: -12; Mito fusion act: 0%; ClpP mod: 3.2µM*; ASM inhibitor: 4%; RGS4 inhibitor: 18%; IDH1 R132H inh: 7%; ClpP validation: 14µM*

How did Fc1ccc(CN2CCCN(c3nnnn3-c3ccccc3)CC2)cc1 do in these assays?
LDHA block: -2
